Growth inhibition, inhibition and outcome data for 20 compounds are collected here from PubChem BioAssay.

For orientation: inhibition means the relative decrease from the control value, in per cent.

A number with no mark means an inactive call. For some of these results: Measured potencies and affinities stand elsewhere. Active and inactive are the calls of the source. Unless noted, how the calls were made is not given here.

A short description of assay [1]: antimalarial activity against Dd2 strain (AID 2302;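 active means growth inhibition above 50% at the single 2 µM test dose, taken to imply half-maximal potency below 2 µM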;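 further: 0% = DMSO untreated growth and 100% = chloroquine plus artemisinin killed control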). Particulars: P. falciparum Dd2 in RBCs, LDH growth readout, 72 h; at 2 µM; hits give high values.
Assay [2] can be described thus: human hepatoma cell viability loss – ATP luminescence, cytotoxicity control for P. falciparum antimalarial project, primary screen (AID 2303;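 active means inhibition above 50%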;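 further: 0% = DMSO wells and 100% = digitonin-killed cells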). Particulars: HepG2 viability, 24-48 h, at 10 µM, hits give high values.
Assay [3] has as its target L-lactate dehydrogenase (Plasmodium falciparum (isolate CDC / Honduras)) (UniProt Q27743). Put plainly: PfLDH activity inhibition – cell lysate, 3D7 strain, counter-screen for P. falciparum growth inhibition project (AID 2304).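 Further: 0% = vehicle and 100% = reference inhibitor.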 Particulars: P. falciparum 3D7 crude extract, LDH APAD/NBT absorbance; at 2 µM; hits give high values.
A short description of assay [4]: inhibition of 3D7 malaria parasite growth – strain 3D7 (AID 2306).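 Further: 0% = DMSO wells and 100% = chloroquine plus artemisinin control wells.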 To be noted: P. falciparum 3D7 erythrocytic growth, LDH absorbance, 72 h; at 2 µM; hits give high values.
Assay [5] addresses Calcium-dependent protein kinase 1 (Plasmodium falciparum (isolate 3D7)) (UniProt P62344). Put plainly: PfCDPK1 kinase inhibitors, biochemical, TCAMS library (AID 1159585; cut-off not given, nearly all actives have IC50 up to about 0.98 µM;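 further: inhibitors leave more ATP so luminescence rises with inhibition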). Particulars: recombinant PfCDPK1, Kinase-Glo ATP depletion luminescence. For orientation: Kinase-Glo reads ATP consumption through a luciferase reaction.
Assay [6] has as its target Plasmodium falciparum protein kinase 6 (PK6, PF3D7_1337100) (UniProt Q8IDW1). Put plainly: PfPK6 kinase inhibitors, biochemical, TCAMS library (AID 1159586). Particulars: recombinant PfPK6, Kinase-Glo ATP depletion luminescence.
Assay [7] addresses Protein kinase 7 (PK7), Plasmodium falciparum 3D7 (PF3D7_0213400) (UniProt Q7YTF7). Put plainly: inhibition of Plasmodium PK7 catalytic activity – biochemical, TCAMS antimalarial set, Kinase-Glo luminescence (AID 1159587). Particulars: recombinant PfPK7, Kinase-Glo ATP depletion luminescence.
For assay [8], the target named is Calcium-dependent protein kinase 4 (Plasmodium falciparum (isolate 3D7)) (UniProt Q8IBS5). Put plainly: PfCDPK4 kinase inhibitors, biochemical, TCAMS library (AID 1159588; cut-off not given, nearly all actives have IC50 up to about 0.91 µM). Particulars: recombinant PfCDPK4, Kinase-Glo ATP depletion luminescence.
Chain of Calcium-dependent protein kinase 4 (Plasmodium falciparum (isolate 3D7)) (Q8IBS5 whole entry, looked up): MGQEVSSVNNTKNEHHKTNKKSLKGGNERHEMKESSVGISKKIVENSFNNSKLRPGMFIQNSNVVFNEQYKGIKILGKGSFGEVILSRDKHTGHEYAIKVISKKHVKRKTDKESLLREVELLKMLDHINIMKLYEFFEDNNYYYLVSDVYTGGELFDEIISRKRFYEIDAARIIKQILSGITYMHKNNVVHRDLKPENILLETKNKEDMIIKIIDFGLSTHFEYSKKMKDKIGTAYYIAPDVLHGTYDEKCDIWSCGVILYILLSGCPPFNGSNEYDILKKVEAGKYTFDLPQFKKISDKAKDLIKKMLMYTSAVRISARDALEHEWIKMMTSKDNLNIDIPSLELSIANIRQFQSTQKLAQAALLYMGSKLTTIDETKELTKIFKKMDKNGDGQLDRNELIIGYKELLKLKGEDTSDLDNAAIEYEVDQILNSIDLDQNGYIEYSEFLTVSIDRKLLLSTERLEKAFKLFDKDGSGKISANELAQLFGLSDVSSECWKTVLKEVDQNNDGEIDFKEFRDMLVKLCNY

Chain of L-lactate dehydrogenase (Plasmodium falciparum (isolate CDC / Honduras)) (Q27743 whole entry, looked up): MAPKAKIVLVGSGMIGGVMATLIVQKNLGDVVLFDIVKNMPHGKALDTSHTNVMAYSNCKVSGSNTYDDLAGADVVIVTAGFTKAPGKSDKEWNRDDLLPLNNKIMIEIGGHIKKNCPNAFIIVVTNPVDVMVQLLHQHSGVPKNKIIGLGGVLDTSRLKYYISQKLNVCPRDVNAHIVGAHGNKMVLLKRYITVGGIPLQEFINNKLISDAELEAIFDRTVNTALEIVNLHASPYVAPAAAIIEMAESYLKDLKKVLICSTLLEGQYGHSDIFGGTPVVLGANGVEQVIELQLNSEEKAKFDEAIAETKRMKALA
Chain of Calcium-dependent protein kinase 1 (Plasmodium falciparum (isolate 3D7)) (P62344 whole entry, looked up): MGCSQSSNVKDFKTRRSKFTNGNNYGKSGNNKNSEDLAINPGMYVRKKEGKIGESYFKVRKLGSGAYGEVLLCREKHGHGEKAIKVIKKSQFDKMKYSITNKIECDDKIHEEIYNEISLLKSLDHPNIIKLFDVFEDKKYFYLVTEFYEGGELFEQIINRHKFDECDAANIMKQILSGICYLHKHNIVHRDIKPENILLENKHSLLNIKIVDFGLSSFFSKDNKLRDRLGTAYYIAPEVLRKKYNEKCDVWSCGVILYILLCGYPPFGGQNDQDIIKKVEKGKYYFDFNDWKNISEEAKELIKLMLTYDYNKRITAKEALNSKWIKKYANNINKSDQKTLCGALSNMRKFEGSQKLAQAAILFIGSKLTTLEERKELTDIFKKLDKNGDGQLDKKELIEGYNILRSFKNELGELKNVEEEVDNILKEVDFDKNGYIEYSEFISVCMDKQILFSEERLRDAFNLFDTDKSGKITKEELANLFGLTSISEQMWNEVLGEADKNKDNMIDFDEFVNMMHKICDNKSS
Chain of Protein kinase 7 (PK7), Plasmodium falciparum 3D7 (PF3D7_0213400) (Q7YTF7 1-343): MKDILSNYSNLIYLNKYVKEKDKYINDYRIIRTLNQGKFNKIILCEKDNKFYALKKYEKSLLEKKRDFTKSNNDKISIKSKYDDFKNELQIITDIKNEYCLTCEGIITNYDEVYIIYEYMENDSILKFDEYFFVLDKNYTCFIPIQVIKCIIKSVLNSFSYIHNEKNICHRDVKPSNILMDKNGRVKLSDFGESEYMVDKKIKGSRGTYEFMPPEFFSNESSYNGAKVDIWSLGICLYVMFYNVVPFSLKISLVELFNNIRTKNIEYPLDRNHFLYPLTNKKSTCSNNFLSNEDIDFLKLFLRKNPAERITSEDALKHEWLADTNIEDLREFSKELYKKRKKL
Chain of Plasmodium falciparum protein kinase 6 (PK6, PF3D7_1337100) (Q8IDW1 1-305): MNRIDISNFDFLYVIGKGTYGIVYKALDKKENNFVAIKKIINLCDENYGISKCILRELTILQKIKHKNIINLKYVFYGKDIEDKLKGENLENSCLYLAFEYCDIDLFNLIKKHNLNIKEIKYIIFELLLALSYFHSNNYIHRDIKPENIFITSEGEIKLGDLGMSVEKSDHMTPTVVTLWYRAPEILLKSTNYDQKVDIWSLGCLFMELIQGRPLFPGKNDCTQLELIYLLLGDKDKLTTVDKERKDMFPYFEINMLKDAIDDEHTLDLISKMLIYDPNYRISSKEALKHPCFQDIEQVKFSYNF

As for `O=C(NCc1cccc(F)c1)Nc1ccc(-c2cccc(-c3nc4ccc(F)cc4[nH]3)c2)cc1`, the growth inhibition was 2% in assay [1] and 88% (active) in assay [4]. The inhibition in assay [2] was 31%; in assay [3], 7%. For the same compound, the result in assay [5], in assay [6], in assay [7] and in assay [8] was inactive.

For the compound `OC(CNCCCCCCNCC(O)c1ccc(Cl)c(Cl)c1)c1ccc(Cl)c(Cl)c1` (stereo not given), the growth inhibition was 17% in assay [1] and 90% (active) in assay [4]. For the same compound, the inhibition in assay [2] is 99% (active); in assay [3], -5%. For the same compound, the outcome in assay [5], in assay [6], in assay [7] and in assay [8] was inactive.

For the compound `CCC(C)OC(=O)C1=C(C)NC2=C(C(=O)CC(c3ccc(OC)c(OC)c3)C2)C1c1ccc(C)o1` (stereo not given), the growth inhibition in assay [1] was 82% (active); in assay [4], 93% (active). Besides, the inhibition in assay [2] is 6%; in assay [3], 2%. The outcome in assay [5], in assay [6], in assay [7] and in assay [8] was inactive.

`CCNC[C@@H](O)[C@H](Cc1ccccc1)NC(=O)c1cc2c3c(c1)c(CC)cn3CCS(=O)(=O)N2C`: the growth inhibition in assay [1] is 65% (active); in assay [4] it was 99% (active). Also, the results for the inhibition in assay [2] and in assay [3] were 0% and -4%, respectively. The outcome in assay [5], in assay [6], in assay [7] and in assay [8] was inactive.

Turning to `CC1(C)N=C(N)N=C(N)N1OCCc1ccc2ccccc2c1`, the growth inhibition in assay [1] is 95% (active); in assay [4] it was 96% (active). For the same compound, the inhibition in assay [2] is 65% (active); in assay [3], 3%. Further, the result in assay [5], in assay [6], in assay [7] and in assay [8] was inactive.

As to `O=C(C=Cc1ccc(Cl)c(Cl)c1)NCCCCCN1CCCC(CCCNS(=O)(=O)c2ccc(Br)cc2)C1` (stereo not given), the growth inhibition is 5% in assay [1] and 88% (active) in assay [4]. Moreover, the inhibition was 43% in assay [2] and -2% in assay [3]. Also, the result in assay [5], in assay [6], in assay [7] and in assay [8] was inactive.

Take `Cc1noc(C)c1-c1ccc(C(=C2CCCCCCC2)c2ccc(O)cc2)cc1`: the growth inhibition is 48% in assay [1] and 83% (active) in assay [4]. For the same compound, the inhibition in assay [2] was -6%; in assay [3] it was 1%. Moreover, the result in assay [5], in assay [6], in assay [7] and in assay [8] was inactive.

On to `COc1ccc2nc(C)cc(Nc3ccc(Oc4ccc5ccccc5c4)c(Cl)c3)c2c1`, for which the growth inhibition in assay [1] was 99% (active); in assay [4] it was 102% (active). The inhibition in assay [2] is 40%; in assay [3], 3%. The result in assay [5], in assay [6], in assay [7] and in assay [8] was inactive.

As to `Cc1cccc2[nH]c(-c3ccc(-c4cccc(CNCc5ccccc5)c4)cc3)nc12`, the growth inhibition in assay [1] is 52% (active); in assay [4], 102% (active). The inhibition is 3% in assay [2] and -1% in assay [3]. Further, the result in assay [5], in assay [6], in assay [7] and in assay [8] was inactive.

As to `O=C(Nc1ccc(Cl)c(Cl)c1)N1CCC(NCc2cccc([N+](=O)[O-])c2)CC1`, the figures for the growth inhibition in assay [1] and in assay [4] were 12% and 97% (active), respectively. The inhibition was 8% in assay [2] and 2% in assay [3]. The result in assay [5], in assay [6], in assay [7] and in assay [8] was inactive.

For `Cc1cccc2[nH]c(-c3cccc(-c4cccc(CNCCN5CCNCC5)c4)c3)nc12`, the growth inhibition is 0% in assay [1] and 90% (active) in assay [4]. Besides, the inhibition was 11% in assay [2] and 1% in assay [3]. Moreover, the outcome in assay [5], in assay [6], in assay [7] and in assay [8] was inactive.

`O=C(OCc1ccccc1)N1CCc2c([nH]c3ccccc23)C1CCC(F)(F)F` (stereo not given): the growth inhibition is 81% (active) in assay [1] and 94% (active) in assay [4]. Besides, the inhibition in assay [2] was 0%; in assay [3], 3%. Also, the result in assay [5], in assay [6], in assay [7] and in assay [8] was inactive.

With `CCc1ccc(C2CCN(CCCCNC(=O)c3ccc(NC(=O)c4ccc(Cl)cc4)cc3)CC2)c(OCC(=O)OC)c1`, the growth inhibition is 12% in assay [1] and 95% (active) in assay [4]. Further, the figures for the inhibition in assay [2] and in assay [3] were 32% and 6%, respectively. For the same compound, the outcome in assay [5], in assay [6], in assay [7] and in assay [8] was inactive.

With `CN1CCC(Oc2ccc(CN3CC[C@H](NC(=O)c4cccc(C#N)c4)C3)c3ccccc23)C1` (stereo not given in full), the values for the growth inhibition in assay [1] and in assay [4] were 30% and 97% (active), respectively. For the same compound, the figures for the inhibition in assay [2] and in assay [3] were 10% and -1%, respectively. Further, the result in assay [5], in assay [6], in assay [7] and in assay [8] was inactive.

As to `Cc1ccc(C(NC(=O)C2CCCCC2)c2ccc3cccnc3c2O)cc1` (stereo not given), the growth inhibition was 59% (active) in assay [1] and 91% (active) in assay [4]. The inhibition in assay [2] was 69% (active); in assay [3] it was 2%. Also, the outcome in assay [5], in assay [6], in assay [7] and in assay [8] was inactive.

`CC1=C(C(=O)Nc2cc3cn[nH]c3cc2F)C(c2cccc(O)c2F)CC(=O)N1` (stereo not given): the growth inhibition was 98% (active) in assay [1] and 97% (active) in assay [4]. In addition, the inhibition in assay [2] was 1%; in assay [3], -2%. For the same compound, the result in assay [5], in assay [6], in assay [7] and in assay [8] was inactive.

As for `Cc1cc(N[C@@H](Cc2ccccc2)C(=O)NCc2cccc(F)c2)nc(NCCc2ccccc2)n1`, the growth inhibition was 73% (active) in assay [1] and 101% (active) in assay [4]. Also, the values for the inhibition in assay [2] and in assay [3] were 7% and 0%, respectively. The result in assay [5], in assay [6], in assay [7] and in assay [8] was inactive.

On to `Cc1cc(N[C@@H](Cc2ccccc2)C(=O)NCc2cccs2)nc(NCCc2cccnc2)n1`, for which the growth inhibition is 38% in assay [1] and 84% (active) in assay [4]. In addition, the results for the inhibition in assay [2] and in assay [3] were 10% and -4%, respectively. Also, the result in assay [5], in assay [6], in assay [7] and in assay [8] was inactive.

As for `O=[N+]([O-])c1cccc(CNCC2CCN(CC3CCCCC3)CC2)c1`, the growth inhibition in assay [1] is 14%; in assay [4] it was 90% (active). The inhibition is 11% in assay [2] and 2% in assay [3]. The result in assay [5], in assay [6], in assay [7] and in assay [8] was inactive.

For `COc1ccc(-c2cc(C(=O)N[C@@H](Cc3ccccc3)C(=O)NCCN3CCCCC3)ccc2O)cc1`, the growth inhibition in assay [1] is -3%; in assay [4], 96% (active). In addition, the inhibition is -3% in assay [2] and 1% in assay [3]. Also, the outcome in assay [5], in assay [6], in assay [7] and in assay [8] was inactive.
